Experimental data: PubChem BioAssay
Active and inactive are the calls of the source. The rule behind the calls is not given here.

Tested on: Aerobactin synthetase IucA (Klebsiella pneumoniae, hypervirulent)
Assay: IucA enzyme inhibition, biochemical, LOPAC library, absorbance readout (AID 1346212);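 note: 100% = no compound wells and 0% = no enzyme wells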
Settings: IucA enzyme assay, absorbance (OD) readout; active compounds read low;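 tested at 8 µM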

Row | SMILES | remaining activity
1 | O=c1[nH]c2cc([N+](=O)[O-])c([N+](=O)[O-])cc2[nH]c1=O | 101% (inactive)
2 | O=c1c2ccccc2nc2n1CCc1c-2[nH]c2ccccc12 | 82.9% (inactive)
3 | CSC(=N)N | 123% (inactive)
4 | NC1CONC1=O (stereo not given) | 120% (inactive)
5 | CN1CCc2cc(Cl)c(O)cc2[C@@H](c2ccccc2)C1 | 102% (inactive)
6 | NC1(C(=O)O)CCCCC1 | 125% (inactive)
7 | O=C(O)c1cc([N+](=O)[O-])ccc1NCCCc1ccccc1 | 118% (inactive)
8 | CC(C)c1ccc2c(c1)c(SC(C)(C)C)c(CC(C)(C)C(=O)O)n2Cc1ccc(Cl)cc1 | 113% (inactive)
9 | O=C1NC(c2cccc([N+](=O)[O-])c2)=CCN1c1ccccc1O | 105% (inactive)
10 | NS(=O)(=O)c1cccc2c1c([N+](=O)[O-])cc1nc(O)c(O)nc12 | 106% (inactive)
11 | CCOC(=O)C1=C(C)NC(C)=C(C(=O)OC)C1c1cccc(Cl)c1Cl (stereo not given) | 99.8% (inactive)
12 | CN1[C@@H]2CC[C@H]1CC(OC(=O)C(CO)c1ccccc1)C2 (stereo not given in full) | 95% (inactive)
13 | N#C/C(=C\c1ccc(O)c(O)c1)C(=O)NCCc1ccccc1 | 102% (inactive)
14 | COc1cc(CC(=O)O)ccc1O | 83.1% (inactive)
15 | CN(C)c1cc2c(Nc3ccc4c(cnn4Cc4ccccc4)c3)ncnc2cn1 | 115% (inactive)
16 | COC(=O)c1c(C)[nH]c(C)c1C(=O)c1ccccc1Cc1ccccc1 | 96.6% (inactive)
17 | CC(N)(Cc1ccc(O)cc1)C(=O)O (stereo not given) | 106% (inactive)
18 | CC(=O)[C@H]1CCC2C3CC=C4C[C@@H](OS(=O)(=O)O)CC[C@]4(C)C3CC[C@@]21C (stereo not given in full) | 107% (inactive)
19 | NC(=Nc1ccccc1)NC(=O)c1nc(Cl)c(N)nc1N | 105% (inactive)
20 | OCCN1CCN(CCCN2c3ccccc3C=Cc3ccccc32)CC1 | 117% (inactive)

Row | SMILES | remaining activity
21 | C[C@]12CC[C@@H]3c4ccc(O)cc4CC[C@H]3[C@@H]1CC[C@@H]2O | 99.8% (inactive)
22 | CCCn1c(=O)c2[nH]c(-c3ccc(OCC(=O)NCCN)cc3)nc2n(CCC)c1=O | 109% (inactive)
23 | CCCCCCCCCCC/C=C\C(C)(C)/C=C\CCCC(=O)O | 86.5% (inactive)
24 | NC(N)=NCCC[C@H](N)C(=O)O | 111% (inactive)
25 | CNCC[C@@H](Oc1ccc(C(F)(F)F)cc1)c1ccccc1 | 105% (inactive)
26 | O=c1[nH]c2cc(Cl)ccc2c(O)c1-c1cccc(Oc2ccccc2)c1 | 120% (inactive)
27 | CC[C@@H]1SC2(CCN(C)CC2)NC1=O | 91.6% (inactive)
28 | CC(=O)[C@]1(O)Cc2c(O)c3c(c(O)c2[C@@H](O[C@H]2C[C@H](N)[C@H](O)[C@H](C)O2)C1)C(=O)c1ccccc1C3=O | 125% (inactive)
29 | C[C@H](Cc1ccccc1)Nc1ncnc2c1ncn2[C@@H]1O[C@H](CO)[C@H](O)C1O (stereo not given in full) | 118% (inactive)
30 | CNCCNS(=O)(=O)c1cccc2cnccc12 | 102% (inactive)
31 | O=C(OCCN1CCOCC1)C1(c2ccccc2)CCCCC1 | 123% (inactive)
32 | CC1=C(CC(=O)O)c2cc(F)ccc2/C1=C\c1ccc(S(C)(=O)=O)cc1 | 93.6% (inactive)
33 | CCc1cccc(N(C)C(N)=Nc2cccc3ccccc23)c1 | 96.2% (inactive)
34 | CCCCCCCCc1ccc(-c2ccc(C(=O)O)cc2)cc1 | 124% (inactive)
35 | CCCCC#Cc1nc(N)c2ncn([C@@H]3O[C@H](C(=O)NCC)[C@@H](O)[C@H]3O)c2n1 | 96.4% (inactive)
36 | N[C@@H](CS(=O)O)C(=O)O | 115% (inactive)
37 | N=C(N)N1CCc2ccccc2C1 | 106% (inactive)
38 | NCCNC(=O)c1ccc(Cl)cc1 | 88.1% (inactive)
39 | CC[N+](C)(C)Cc1ccccc1Br | 108% (inactive)
40 | CC1CN(S(=O)(=O)c2cccc3cnccc23)CCN1 (stereo not given) | 102% (inactive)
